Assay [1] addresses Glucocorticoid receptor (Homo sapiens) (UniProt P04150). Description: qHTS assay for small molecule agonists of glucocorticoid receptor signaling (AID 588532; active = well fitted curve in the direction sought with a large enough effect in the signal ratio, with a control signal flat; the % refers to the signal ratio;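 note: 100% = dexamethasone at 0.1 µM and 0% = DMSO only wells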). The following applies: HeLa MMTV-bla, beta-lactamase ratio, agonist, 18 h; activation: stronger effect = higher value, percent of dexamethasone control, DMSO zero. The procedure, abridged: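 Quantitative HTS using CellSensor MMTV-bla HeLa cells in charcoal/dextran-treated serum; compounds tested up to 92 uM. After 18 h at 37 C, CCF4 dye reported reporter induction.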
Background: Quantitative high-throughput screening tests each substance at several concentrations.

Assay [2] shares this target. Description: qHTS assay for small molecule antagonists of glucocorticoid receptor signaling (AID 588533; active = well fitted inhibition curve with a large enough effect in the signal ratio, with a control signal flat, not every such curve was filed as active; the % refers to the signal ratio;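 note: cells stimulated with 2 nM dexamethasone as agonist; % is set by controls: 0 for no effect and ±100 for the full control effect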). The procedure, abridged: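 Antagonist-mode qHTS: compound titrations added to GRE-bla HeLa cells, then dexamethasone 2 nM final; 18 h, 37 C. CCF4 FRET fluorescence normalized to dexamethasone and DMSO; IC50 from Hill fit.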
Assay [3] concerns the target Peroxisome proliferator-activated receptor delta (Homo sapiens) (UniProt Q03181). The assay can be described thus: qHTS assay for small molecule agonists of peroxisome proliferator-activated receptor delta signaling (AID 588534).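 Note: 0% = DMSO basal wells and 100% = positive control agonist at 10 µM.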 The procedure, abridged: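 Agonist-mode beta-lactamase reporter readout (CCF4 dye, 2 h at RT) after 18 h at 37 °C exposure to a titration; Hill-equation fitting gave EC50 and maximal response.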

Assay [4] is described as follows: qHTS assay for small molecule antagonists of peroxisome proliferator-activated receptor delta signaling (AID 588535; active = well fitted inhibition curve with a large enough effect in the signal ratio, with a control signal flat, not every such curve was filed as active; the % refers to the signal ratio;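 for max response: cells co-treated with a PPAR-delta agonist as stimulator during compound exposure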). The settings on record: HEK293T PPARd-UAS-bla, beta-lactamase FRET ratio, 18 h; 460 nm channel. Summed up: (§1)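 Titrations were run on PPAR-delta-UAS-bla HEK293T cells in charcoal/dextran-stripped serum, incubated 18 h at 37 C. CCF4 fluorescence (460/530 nm) after 2 h RT; Hill equation yields IC50 and maximal response.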

In assay [5] the target is Peroxisome proliferator-activated receptor delta (Homo sapiens) (UniProt Q03181). The description is as above. The procedure, abridged: as §1
Assay [6] addresses Peroxisome proliferator-activated receptor gamma (Homo sapiens) (UniProt P37231). The assay can be described thus: qHTS assay for small molecule agonists of peroxisome proliferator-activated receptor gamma signaling (AID 588536; active = well fitted curve in the direction sought with a large enough effect in the signal ratio, with a control signal flat, not every such curve was filed as active; the % refers to the signal ratio;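 note: 0% = DMSO basal wells and 100% = rosiglitazone at 2 µM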). The procedure, abridged: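 This is an agonist-mode beta-lactamase reporter assay in HEK293 PPAR-gamma-UAS-bla cells with 1% charcoal/dextran FBS. Compound titrations ran 16 h at 37 C before CCF4 detection. EC50 and efficacy are Hill fits scaled to 2 uM rosiglitazone (100%) and DMSO basal.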

Assay [7] shares this target. Description: qHTS assay for small molecule antagonists of peroxisome proliferator-activated receptor gamma signaling (AID 588537; active = well fitted inhibition curve with a large enough effect in the signal ratio, with a control signal flat, not every such curve was filed as active; the % refers to the signal ratio;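 note: reporter cells co-stimulated with 50 nM rosiglitazone agonist during compound treatment; % of control where 0% means no effect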). The procedure, abridged:
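Antagonist-mode β-lactamase reporter screen run as a titration series. HEK293 PPARγ-UAS-bla cells are stimulated with rosiglitazone (50 nM final) for 16 h, then CCF4 is read at 460/530 nm. Data are scaled between DMSO and rosiglitazone and fitted to the Hill equation.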

Assay [8] addresses Vitamin D3 receptor (Homo sapiens) (UniProt P11473). Description: qHTS assay for small molecule antagonists of vitamin D receptor signaling (AID 588541).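 Note: receptor activated by calcitriol during compound treatment; series mostly up to about 77 µM; % is set by controls: 0 for no effect and ±100 for the full control effect.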 The procedure, abridged: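 Antagonist-mode beta-lactamase reporter assay: HEK293T VDR-UAS-bla cells were exposed to titrated compound alongside 1-alpha,25-dihydroxyvitamin D3 at 3 nM final for 16 h. Values were normalized to the 50 nM agonist control and DMSO basal, with IC50 and efficacy from Hill equation fits.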

Assay [9] shares this target. The assay can be described thus: qHTS assay for small molecule agonists of vitamin D receptor signaling (AID 588543).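 Note: 0% = DMSO basal and 100% = reference agonist control.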 The procedure, abridged:
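Measured: β-lactamase reporter activity (CCF4, 405 nm excitation, 460/530 nm emission) in HEK293T VDR-UAS-bla cells after 16 h compound exposure at 37 °C. Normalization against 50 nM 1α,25-dihydroxyvitamin D3 and DMSO; Hill-fit EC50.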

Assay [10] has as its target Thyroid hormone receptor beta (Homo sapiens) (UniProt P10828). Description: qHTS assay for small molecule agonists of thyroid hormone receptor beta signaling (AID 588545).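 Note: 0% = DMSO only and 100% = 10 nM T3.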 Summed up:
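Stimulation of a TR-driven beta-lactamase reporter was quantified in GripTite HEK 293 cells. Compound series ran for 18 hrs; curves were normalized to T3 and DMSO controls and fitted to yield EC50.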

Assay [11] is described as follows: qHTS assay for small molecule antagonists of retinoid X receptor alpha signaling (AID 588546; active = well fitted inhibition curve with a large enough effect in the signal ratio, with a control signal flat, not every such curve was filed as active; the % refers to the signal ratio;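 note: cells stimulated with 9-cis-retinoic acid as agonist; % is set by controls: 0 for no effect and ±100 for the full control effect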). The settings on record: HEK293T RXRa-UAS-bla, beta-lactamase ratio, antagonist mode; measured here: W530 green channel, cytotoxicity proxy. The procedure, abridged:
(§2)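 Beta-lactamase reporter inhibition, read as CCF4 fluorescence ratio (ex 405, em 460/530 nm) after 2 h at RT. HEK293T UAS-bla cells, 2500/well, were stimulated with 9-cis-RA at 500 or 100 nM final alongside test compound for 18 h at 37 C.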

Assay [12] concerns the target Retinoic acid receptor RXR-alpha (Homo sapiens) (UniProt P19793). The description is as above. The following applies: HEK293T RXRa-UAS-bla, beta-lactamase ratio, antagonist mode. The procedure, abridged:
as §2

The target in assay [13] is Thyroid hormone receptor beta (Homo sapiens) (UniProt P10828). The assay can be described thus: qHTS assay for small molecule antagonists of thyroid hormone receptor beta signaling (AID 588547; active = well fitted inhibition curve with a large enough effect in the signal ratio, with a control signal flat, not every such curve was filed as active; the % refers to the signal ratio;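 note: cells stimulated with 0.4 nM T3 agonist during compound exposure; series mostly up to about 77 µM; % is set by controls: 0 for no effect and ±100 for the full control effect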). The following applies: TR-UAS-bla HEK293, beta-lactamase ratio, antagonist mode, 18 h. The procedure, abridged: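 Inhibition of T3-driven (0.4nM final) beta-lactamase reporter activity was measured over 0.59 nM to 92 uM compound after 18 h at 37 C. The cells were GripTite HEK293 TR-UAS-bla in charcoal/dextran-stripped serum, with CCF4 ratio read-out and IC50 from Hill fits.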

Assay [14] is described as follows: qHTS assay for small molecule agonists of the antioxidant response element (ARE) signaling pathway (AID 651741; active = well fitted activation curve with a large enough effect in the signal ratio; the % refers to the signal ratio; note: potency is the fitted concentration of half-maximal effect). Summed up: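 Beta-lactamase reporter under ARE control in HepG2 cells, 2,000 per well, was induced by 16 h compound treatment at 37 C. Read-out was fluorescence from LiveBLAzer B/G FRET substrate after 2 h at room temperature.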
Assay [15] is described as follows: qHTS assay for small molecule activators of the p53 signaling pathway (AID 651743; active = well fitted activation curve with a large enough effect in the signal ratio, not every such curve was filed as active; the % refers to the signal ratio; note: potency is the fitted concentration of half-maximal effect; for activation: series mostly up to about 92 µM; % of control where 0% means no effect). The settings on record: HCT-116 p53RE-bla, beta-lactamase FRET ratio, 16 h; activation: stronger effect = higher value. The procedure, abridged: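 After 16 hours compound treatment at 37 C, HCT-116 cells stably expressing p53RE-driven beta-lactamase were loaded with LiveBLAzer B/G FRET substrate for 2 hours at room temperature. Fluorescence intensity served as the p53 activation read-out.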

Assay [16] can be described thus: qHTS assay for small molecule activators of the nuclear factor-kappa B (NF-kB) signaling pathway (AID 651749; active = well fitted activation curve with a large enough effect in the signal ratio; the % refers to the signal ratio; note: series mostly up to about 77 µM; % of control where 0% means no effect). The following applies: NF-kB-bla ME-180 cells, beta-lactamase FRET ratio, 16 h; activation: stronger effect = higher value. Summed up:
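Activation measured after 16 hr compound treatment at 37C, 5% CO2, of 2,000 ME-180 cells/well stably expressing an NF-kB response element–driven beta-lactamase reporter, via FRET-disruption fluorescence.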

The nature of assay [17]: qHTS assay for environmental chemicals that activate the Aryl hydrocarbon Receptor (AhR) signaling pathway (AID 651777; active = well fitted curve in the direction sought with a large enough effect; an effect the other way counts as inactive or inconclusive; note: % of control where 0% means no effect; nearly all actives have a fitted effect of over 15% in size). The following applies: 1A2-DRE human hepatoma cells, luciferase, 24 h; activation: stronger effect = higher value. The procedure, abridged: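 Quantitative HTS in stably transfected human liver-derived cells whose luciferase gene sits downstream of the CYP1A2 promoter and dioxin response element. After 24 hr exposure at 37 C, One-Glo luminescence was measured.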

The target in assay [18] is Peroxisome proliferator-activated receptor alpha (Homo sapiens) (UniProt Q07869). The assay can be described thus: qHTS assay for small molecule agonists of the peroxisome proliferator-activated receptor alpha (PPARalpha) signaling pathway (AID 651778; active = well fitted curve in the direction sought with a large enough effect; an effect the other way counts as inactive or inconclusive; note: % of control where 0% means no effect). The following applies: PathHunter PPARalpha complementation, chemiluminescence, 6 h; max response: stronger effect = higher value. The procedure, abridged: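 Chemiluminescence from complemented enzyme reported PPARalpha activation in cells after 6 hr of compound treatment at 37 C. The detection reagent was incubated for 60 min at room temperature, and compounds were scored as agonists.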

Assay [19] can be described thus: qHTS assay for small molecule agonists of the antioxidant response element (ARE) signaling pathway measured by Nrf2-dependant transcriptional activity - cell viability counter screen (AID 720653; active = well fitted curve in the direction sought with a large enough effect in the repeat runs; an effect the other way counts as inactive or inconclusive; note: % is set by controls: 0 for no effect and ±100 for the full control effect). The settings on record: ARE-bla HepG2 viability, CellTiter-Glo ATP luminescence, 16 h; max response: stronger effect = lower value. Summed up: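 Cytotoxicity counter screen: intracellular ATP quantified by CellTiter-Glo luminescence in the same ARE-bla HepG2 plates, after 16 h compound exposure and a 2 h beta-lactamase substrate step.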

The nature of assay [20]: qHTS assay for cell viability of HEK293 cells (AID 743288; active = well fitted curve in the direction sought with a large enough effect; an effect the other way counts as inactive or inconclusive; note: % is set by controls: 0 for no effect and ±100 for the full control effect; nearly all actives have a fitted effect of over 50% in size). The following applies: ATP luminescence (CellTiter-Glo), 18 h; max response: stronger effect = lower value. Summed up: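 HEK293, 18 h, 37 C, ATP luminescence. Cells at 2,000/well were allowed at least 5 h to settle before dosing; CellTiter-Glo developed 30 min at RT.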
Assay [21] can be described thus: qHTS assay for cell viability of the p53RE-bla HCT-116 cell line (AID 743292; active = well fitted curve in the direction sought with a large enough effect; an effect the other way counts as inactive or inconclusive; note: % is set by controls: 0 for no effect and ±100 for the full control effect; nearly all actives have a fitted effect of over 55% in size). The procedure, abridged:
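Viability of compound-treated p53RE-bla HCT-116 cells is taken from ATP-dependent luciferase luminescence. Treatment lasts 16 h at 37 C after a 5 h settling period; detection follows 30 min at room temperature.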

For assay [22], the target named is Nuclear receptor subfamily 1 group I member 2 (Rattus norvegicus) (UniProt Q9R1A7). Description: qHTS assay for small molecule activators of the rat pregnane X receptor (rPXR) signaling pathway (AID 651751; call rule not given here; note: 0% is about no effect). The following applies: rPXR reporter cells, luciferase (One-Glo), 24 h.
Assay [23] deals with Bile acid receptor (Homo sapiens) (UniProt Q96RI1). The assay can be described thus: qHTS assay for small molecule agonists of farnesoid X receptor signaling (AID 588527).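 Note: series mostly up to about 77 µM; 0% = vehicle basal and 100% = reference agonist.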 The settings on record: HEK293T FXR-UAS-bla, beta-lactamase ratio, 16 h; activation: stronger effect = higher value. Summed up: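 Agonist-mode beta-lactamase reporter in GeneBLAzer FXR-UAS-bla HEK293T cells, titration up to 92 uM, 16 h exposure at 37 C, CCF4 fluorescence. Response scaled to DMSO (0%) and 100 uM chenodeoxycholic acid (100%), then Hill-fitted for EC50 and efficacy.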

Assay [24] is described as follows: qHTS assay for small molecule agonists of the antioxidant response element (ARE) signaling pathway measured by Nrf2-dependant transcriptional activity (AID 720636; active = well fitted curve in the direction sought with a large enough effect in the repeat runs; an effect the other way counts as inactive or inconclusive; note: % of control where 0% means no effect). The procedure, abridged: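 Quantitative HTS format in HepG2 cells stably expressing an ARE-luciferase reporter; 16 hr compound treatment at 37 C, luciferase signal detected with ONE-Glo.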
Assay [25] addresses Cytochrome P450 3A4 (Homo sapiens) (UniProt P08684). Description: qHTS Assay for Inhibitors and Substrates of Cytochrome P450 3A4 (AID 884; active = well fitted curve in the direction sought with a large enough effect; an effect the other way counts as inactive or inconclusive; note: potency is the fitted concentration of half-maximal effect; nearly all actives have a fitted effect of over 50% in size). Summed up:
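Luminescent readout of luciferin produced by CYP3A4 (20 nM) dealkylation of Luciferin-PPXE, 25 uM (its KM). NADPH-driven reaction ran 60 min at RT after 10 min compound preincubation; data scaled to 57 uM ketoconazole as 100% inhibition.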

Assay [26] shares this target. The assay can be described thus: qHTS Assay for Activators of Cytochrome P450 3A4 (AID 885; active = well fitted curve in the direction sought with a large enough effect; an effect the other way counts as inactive or inconclusive; note: nearly all actives have a fitted effect of over 65% in size). Summed up: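 Luminescent readout of luciferin formed from 25 uM Luciferin-PPXE (KM level) by 20 nM CYP3A4 in 200 mM KPO4, with 60 min NADPH-driven reaction at room temperature after 10 min compound exposure. Ketoconazole (57 uM) defined 100% inhibition.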

The results in this text go back to PubChem BioAssay (NCATS).

“And” between values parts separate entries of the source, which are not always exact repeats. Identical values can stand only once. Records with an inconclusive call do not appear. The source made the active and inactive calls. Unless noted, calls come from the whole dose curve.

Chain of Bile acid receptor (Homo sapiens) (Q96RI1 whole entry, looked up): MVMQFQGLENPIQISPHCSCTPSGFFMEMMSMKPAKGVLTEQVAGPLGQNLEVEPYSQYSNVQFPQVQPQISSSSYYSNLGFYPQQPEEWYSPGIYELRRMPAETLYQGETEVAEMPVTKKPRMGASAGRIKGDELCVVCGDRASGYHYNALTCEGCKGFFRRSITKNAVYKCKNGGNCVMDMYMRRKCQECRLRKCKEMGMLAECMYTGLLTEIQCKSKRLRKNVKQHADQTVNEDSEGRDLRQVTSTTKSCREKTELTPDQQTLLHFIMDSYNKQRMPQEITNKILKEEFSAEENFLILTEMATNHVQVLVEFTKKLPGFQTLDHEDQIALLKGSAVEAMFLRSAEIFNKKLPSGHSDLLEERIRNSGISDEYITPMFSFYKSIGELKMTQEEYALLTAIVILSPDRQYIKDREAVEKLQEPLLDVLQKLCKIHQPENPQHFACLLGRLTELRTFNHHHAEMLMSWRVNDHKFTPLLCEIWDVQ
Chain of Vitamin D3 receptor (Homo sapiens) (P11473 whole entry, looked up): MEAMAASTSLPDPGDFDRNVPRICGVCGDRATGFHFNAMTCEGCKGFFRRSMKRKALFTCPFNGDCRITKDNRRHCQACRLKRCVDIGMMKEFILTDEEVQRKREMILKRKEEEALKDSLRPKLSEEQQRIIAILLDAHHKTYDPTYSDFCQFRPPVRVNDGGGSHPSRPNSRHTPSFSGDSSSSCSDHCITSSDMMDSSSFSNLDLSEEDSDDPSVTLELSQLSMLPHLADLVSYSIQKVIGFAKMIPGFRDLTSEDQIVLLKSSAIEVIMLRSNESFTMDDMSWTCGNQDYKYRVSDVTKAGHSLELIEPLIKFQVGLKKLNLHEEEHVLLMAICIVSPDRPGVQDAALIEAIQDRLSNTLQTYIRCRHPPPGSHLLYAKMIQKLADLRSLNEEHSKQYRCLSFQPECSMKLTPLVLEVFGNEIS
Chain of Cytochrome P450 3A4 (Homo sapiens) (P08684 whole entry, looked up): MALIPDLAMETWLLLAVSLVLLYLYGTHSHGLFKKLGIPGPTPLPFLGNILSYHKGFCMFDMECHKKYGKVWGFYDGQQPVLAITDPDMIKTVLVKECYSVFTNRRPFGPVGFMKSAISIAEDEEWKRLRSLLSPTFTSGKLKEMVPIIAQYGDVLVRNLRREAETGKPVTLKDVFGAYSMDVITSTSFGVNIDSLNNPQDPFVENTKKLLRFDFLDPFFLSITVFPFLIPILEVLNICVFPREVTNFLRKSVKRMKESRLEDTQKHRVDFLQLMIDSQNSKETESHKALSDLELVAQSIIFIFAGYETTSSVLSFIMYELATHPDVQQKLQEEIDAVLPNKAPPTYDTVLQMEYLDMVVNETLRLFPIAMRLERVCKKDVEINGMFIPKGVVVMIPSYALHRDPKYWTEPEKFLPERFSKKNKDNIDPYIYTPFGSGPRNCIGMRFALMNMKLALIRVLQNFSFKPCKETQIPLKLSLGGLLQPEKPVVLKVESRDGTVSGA
Chain of Peroxisome proliferator-activated receptor delta (Homo sapiens) (Q03181 whole entry, looked up): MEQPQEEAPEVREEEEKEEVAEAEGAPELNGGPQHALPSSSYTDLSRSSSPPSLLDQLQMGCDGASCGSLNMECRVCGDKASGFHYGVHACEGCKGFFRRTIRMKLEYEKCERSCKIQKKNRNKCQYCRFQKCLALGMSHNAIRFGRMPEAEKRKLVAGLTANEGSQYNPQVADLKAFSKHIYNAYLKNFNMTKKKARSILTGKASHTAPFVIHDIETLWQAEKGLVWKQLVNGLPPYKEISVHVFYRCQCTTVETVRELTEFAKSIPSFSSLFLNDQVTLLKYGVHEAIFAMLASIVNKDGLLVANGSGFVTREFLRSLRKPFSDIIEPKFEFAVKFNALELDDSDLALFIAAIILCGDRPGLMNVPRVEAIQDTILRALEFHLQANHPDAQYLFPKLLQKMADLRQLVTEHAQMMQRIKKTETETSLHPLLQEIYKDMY
Chain of Peroxisome proliferator-activated receptor gamma (Homo sapiens) (P37231 whole entry, looked up): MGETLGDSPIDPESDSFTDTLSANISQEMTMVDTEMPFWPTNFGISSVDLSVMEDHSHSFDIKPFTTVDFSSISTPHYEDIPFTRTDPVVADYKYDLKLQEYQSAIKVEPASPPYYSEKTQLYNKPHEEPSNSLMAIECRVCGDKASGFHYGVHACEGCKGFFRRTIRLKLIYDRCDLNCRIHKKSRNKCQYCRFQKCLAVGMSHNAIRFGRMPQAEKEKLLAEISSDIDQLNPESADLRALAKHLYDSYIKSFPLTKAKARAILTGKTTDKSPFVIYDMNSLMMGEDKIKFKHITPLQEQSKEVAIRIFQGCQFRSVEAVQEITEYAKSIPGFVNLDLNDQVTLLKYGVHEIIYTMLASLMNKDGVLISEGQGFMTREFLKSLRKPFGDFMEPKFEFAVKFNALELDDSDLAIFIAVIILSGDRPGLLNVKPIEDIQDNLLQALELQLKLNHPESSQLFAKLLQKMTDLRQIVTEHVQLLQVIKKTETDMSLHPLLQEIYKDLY
Chain of Thyroid hormone receptor beta (Homo sapiens) (P10828 whole entry, looked up): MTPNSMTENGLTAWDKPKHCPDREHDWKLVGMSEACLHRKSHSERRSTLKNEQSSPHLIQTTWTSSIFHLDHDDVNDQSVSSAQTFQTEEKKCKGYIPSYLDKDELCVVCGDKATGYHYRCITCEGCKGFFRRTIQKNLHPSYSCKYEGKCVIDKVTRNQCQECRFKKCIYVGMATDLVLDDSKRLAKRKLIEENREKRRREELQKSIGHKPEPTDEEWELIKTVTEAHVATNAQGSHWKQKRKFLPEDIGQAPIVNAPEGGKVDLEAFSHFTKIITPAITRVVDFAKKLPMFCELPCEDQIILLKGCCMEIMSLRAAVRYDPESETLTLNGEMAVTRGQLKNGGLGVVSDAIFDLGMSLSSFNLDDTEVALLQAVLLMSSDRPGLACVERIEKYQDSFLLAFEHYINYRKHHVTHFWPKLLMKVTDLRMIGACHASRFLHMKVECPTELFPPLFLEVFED
Chain of Glucocorticoid receptor (Homo sapiens) (P04150 whole entry, looked up): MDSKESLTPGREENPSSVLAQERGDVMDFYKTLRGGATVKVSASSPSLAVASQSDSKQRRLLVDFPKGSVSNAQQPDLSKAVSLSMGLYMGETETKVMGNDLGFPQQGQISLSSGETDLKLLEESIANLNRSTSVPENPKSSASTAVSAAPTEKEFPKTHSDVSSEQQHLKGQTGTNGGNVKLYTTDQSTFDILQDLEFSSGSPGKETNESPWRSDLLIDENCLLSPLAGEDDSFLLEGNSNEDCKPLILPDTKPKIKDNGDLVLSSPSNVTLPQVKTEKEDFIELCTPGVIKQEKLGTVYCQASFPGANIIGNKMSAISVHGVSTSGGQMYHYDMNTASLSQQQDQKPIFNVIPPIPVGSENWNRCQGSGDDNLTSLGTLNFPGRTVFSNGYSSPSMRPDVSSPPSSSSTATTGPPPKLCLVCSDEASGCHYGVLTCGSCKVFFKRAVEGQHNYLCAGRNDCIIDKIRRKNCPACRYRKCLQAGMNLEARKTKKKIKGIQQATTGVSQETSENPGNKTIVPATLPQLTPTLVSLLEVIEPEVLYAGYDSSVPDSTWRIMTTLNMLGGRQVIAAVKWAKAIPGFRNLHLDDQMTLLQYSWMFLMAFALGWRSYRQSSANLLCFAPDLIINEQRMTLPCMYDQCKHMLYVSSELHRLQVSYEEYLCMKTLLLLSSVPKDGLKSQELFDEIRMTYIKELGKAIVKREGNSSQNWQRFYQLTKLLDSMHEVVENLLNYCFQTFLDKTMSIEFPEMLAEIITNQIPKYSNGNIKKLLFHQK
Chain of Peroxisome proliferator-activated receptor alpha (Homo sapiens) (Q07869 whole entry, looked up): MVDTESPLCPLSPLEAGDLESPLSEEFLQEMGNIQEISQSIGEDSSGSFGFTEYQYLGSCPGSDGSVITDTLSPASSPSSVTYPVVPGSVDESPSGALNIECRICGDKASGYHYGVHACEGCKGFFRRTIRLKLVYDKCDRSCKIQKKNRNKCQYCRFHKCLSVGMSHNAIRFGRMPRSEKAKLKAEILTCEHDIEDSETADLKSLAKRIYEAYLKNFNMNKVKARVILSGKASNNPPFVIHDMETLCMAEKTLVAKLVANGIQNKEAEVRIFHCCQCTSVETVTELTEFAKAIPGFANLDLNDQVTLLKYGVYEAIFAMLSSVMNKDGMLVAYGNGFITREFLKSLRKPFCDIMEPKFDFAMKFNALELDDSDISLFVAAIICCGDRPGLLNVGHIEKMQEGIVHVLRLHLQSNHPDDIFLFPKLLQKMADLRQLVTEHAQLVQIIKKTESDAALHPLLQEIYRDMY
Chain of Retinoic acid receptor RXR-alpha (Homo sapiens) (P19793 whole entry, looked up): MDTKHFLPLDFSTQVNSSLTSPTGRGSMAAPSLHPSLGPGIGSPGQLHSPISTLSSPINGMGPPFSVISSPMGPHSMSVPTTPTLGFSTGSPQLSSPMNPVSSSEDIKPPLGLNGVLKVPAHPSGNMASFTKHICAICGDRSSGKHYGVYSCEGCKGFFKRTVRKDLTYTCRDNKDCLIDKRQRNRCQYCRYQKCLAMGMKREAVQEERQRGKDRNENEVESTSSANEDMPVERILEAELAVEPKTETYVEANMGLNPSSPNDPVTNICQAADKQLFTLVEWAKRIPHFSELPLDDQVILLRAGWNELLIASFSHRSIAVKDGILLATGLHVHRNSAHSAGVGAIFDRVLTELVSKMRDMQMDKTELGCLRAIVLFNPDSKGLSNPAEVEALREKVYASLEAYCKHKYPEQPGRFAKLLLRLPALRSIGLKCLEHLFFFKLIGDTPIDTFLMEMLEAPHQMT
Chain of Nuclear receptor subfamily 1 group I member 2 (Rattus norvegicus) (Q9R1A7 whole entry, looked up): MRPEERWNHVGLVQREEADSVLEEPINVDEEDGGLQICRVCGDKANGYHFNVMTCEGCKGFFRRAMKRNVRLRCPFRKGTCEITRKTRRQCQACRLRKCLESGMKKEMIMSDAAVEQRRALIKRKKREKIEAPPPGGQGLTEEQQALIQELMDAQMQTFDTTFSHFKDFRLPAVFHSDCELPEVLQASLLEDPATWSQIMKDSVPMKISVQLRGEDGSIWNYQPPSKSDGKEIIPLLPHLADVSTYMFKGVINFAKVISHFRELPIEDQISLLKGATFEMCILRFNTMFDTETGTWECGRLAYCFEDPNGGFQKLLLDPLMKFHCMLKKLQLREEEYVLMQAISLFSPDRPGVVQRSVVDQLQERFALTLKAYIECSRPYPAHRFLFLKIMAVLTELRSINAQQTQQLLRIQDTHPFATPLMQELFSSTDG

`O=[N+]([O-])c1ccc(Oc2ccc(Cl)cc2Cl)cc1`: the activation was -3.5% (inactive) in assay [1], -0.909% (inactive) in assay [15], -1.65% (inactive) in assay [16] and 0.167% (inactive) in assay [17]. In addition, the Potency entry in assay [2], in assay [5], in assay [6], in assay [7], in assay [8] and in assay [10] was “inactive” each time. Besides, the Potency result in [21] was “inactive”. In addition, the compound was called inactive in [3] and in [9]. For the same compound, the max response is -2.51% in assay [4]; -7.09% in assay [11]; 5.62% (inactive) in assay [12]; 5% (inactive) in [18]; -3.33% (inactive) in [19]; -5.28% (inactive) in assay [20]. Further, the max response in [22] was 6.97% (inactive). In [13], the activity change % (negative = inhibition) is -8.47% (inactive). In addition, the Potency in assay [14] was 48.6 µM (active).

Regarding `CCc1nn(C)c(C(=O)NCc2ccc(C(C)(C)C)cc2)c1Cl`, the activation in [23] was 2.45% (inactive); in [16], 2.69% (inactive); in assay [17], 6.31% (inactive). In addition, the compound was classed as inactive in assay [9]. Moreover, the Potency in assay [15] is 0.355 µM (active). In addition, the Potency result in assay [24] is “inactive”. For the same compound, the max response in [20] was -25.1% (inactive).

On to `CC(=O)OCc1ccc2c(c1)OCO2`, for which, in assay [25], the Potency was 10 µM (active). Also, the Potency entry in assay [26] is “inactive”. In addition, the activation in [23] was -1.12% (inactive).

Consider `CC1(C)CC(N=C=O)CC(C)(CN=C=O)C1` (stereo not given), for which the Potency in assay [25] was 25.1 µM (active). The Potency entry in assay [26] is “inactive”. Besides, in assay [23], the activation was -0.574% (inactive) and 2.35% (inactive).

On to `Nc1ccc(Cl)cc1Cl`, for which, in assay [26], the Potency entry was “inactive”. In addition, the activation in assay [23] was 0.621% (inactive) and -4.4% (inactive). The compound was called inactive in assay [3].

Turning to `CCOC(=O)C(C)Oc1ccc(Oc2nc3ccc(Cl)cc3o2)cc1` (stereo not given), in [23], the activation was -3.02% (inactive). For the same compound, in [6], the Potency entry is “inactive”.
